Screening results deposited in PubChem BioAssay by Sanford-Burnham Center for Chemical Genomics.
Shown are actives, neighbours in structure and some others; about 2.2% of the full set was active somewhere.
PPC-1+TRAIL kill: PPC-1 cancer cell killing with TRAIL present; cell killing (% activity), % at 4 µM or 5 µM; AID 1443; PPC-1 cells + TRAIL, ATPLite viability luminescence; hit rate 0.41% among 220,000;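 active = cell killing above 50% in the first pass at 4 µM, then a duplicate retest at 5 µM averaging 50% or more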;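 also: plate controls were cells with TRAIL plus DMSO for no effect and medium-only wells lacking cells for full effect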
C8 TRAIL sens: caspase-8 TRAIL sensitization | NB7+C8 cells + TRAIL, ATPlite viability luminescence | inhibition (viability loss, TRAIL sensitization), % at 10 µM | hit rate 1% among 360,000 | AID 624354;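 active = compounds causing at least 50% loss of cell viability in the single-dose screen, relative to plate controls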
CF NFkB block: blocks PAF-induced NF-kB reporter in cystic fibrosis cells. KKLEB NF-kB-GFP reporter, GFP fluorescence overnight. inhibition, % at 5 µM. hit rate 0.86% among 360,000. AID 588850;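 active = at least 50% inhibition at 5 µM, scaled per plate between neutral and stimulator controls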;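 also: PAF is a Pseudomonas aeruginosa culture filtrate used as stimulus; plate controls were PAF-stimulated DMSO wells for no effect and unstimulated DMSO wells for full effect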
KKLEB cytotox: reduces viability of KKLEB cystic fibrosis airway cells; KKLEB CF airway cells viability, ATPlite luminescence, overnight; hits give low values; cells stimulated with P. aeruginosa culture filtrate; activity change (cytotoxicity), % at 5 µM; hit rate 0.36% among 360,000; AID 602141;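 active = corrected activity change at or below -50% at 5 µM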
HIF-2a inh: blocks HIF-2a reporter activity. hit rate 0.72% among 360,000. 786-0 RCC cells HIF-2a reporter, luciferase luminescence, overnight. inhibition, % at 18.8 µM;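 active = inhibition of the luminescence signal of 40% or more relative to plate controls, in a single-dose primary screen at 18.75 µM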
iPSC survival up: increases survival of single human iPS cells. hit rate 0.044% among 360,000. AID 602274. survival enhancement, % at 20 µM. hiPSC single-cell survival, ATPlite luminescence; 100% = ROCK inhibitor wells, 0% = DMSO; in the data active = survival enhancement above about 18%;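 also: cells exposed to compounds for 16 hours before the ATP read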
Starred values were filed as active, the others as inactive; nt = not tested or not shown.

SMILES	PPC-1+TRAIL kill	C8 TRAIL sens	CF NFkB block	KKLEB cytotox	HIF-2a inh	iPSC survival up
O=C1Nc2ccccc2C1Cc1ccccc1 (centres undefined)	-0.6	-32.1	-8.9	4.6	2.7	0.1
CCCCN(C)CCNC(=O)CCn1nc(-c2ccc(Cl)cc2)ccc1=O	nt	-5.5	-18.6	0.1	10.7	-0.1
Cc1ccc(C(=O)NC2CCCc3ccccc32)cc1[N+](=O)[O-] (centres undefined)	nt	27.6	15.5	1.8	-22.9	0.5
Cc1ccc[n+](CC(=O)Nc2cc(C(F)(F)F)ccc2Cl)c1	8.0	-13.2	-0.9	-1.0	13.2	3.4
Cc1nc(C(F)(F)F)ccc1C(=O)N1CCC1(C)C(=O)NS(=O)(=O)c1cccc(F)c1 (centres undefined)	nt	-17.3	21.2	-10.5	7.9	-2.2
CCN(CC)CCSc1nc2ccccc2n1Cc1ccccc1	nt	21.7	1.0	-5.8	5.0	-0.7
O=C1C(SCCO)=C(SCCO)C(=O)c2ccccc21	nt	23.7	72.5*	-5.6	96.9*	-4.6
CCn1c(SCC(=O)Nc2cccc(NC(C)=O)c2)nc2c([nH]c3ccccc32)c1=O	nt	-0.5	61.3*	-51.5*	17.0	-0.5
O=C(CSc1nc2ncc(Cl)cc2[nH]1)N(Cc1ccccc1)C1CCS(=O)(=O)C1 (centres undefined)	-11.4	-19.5	-3.4	-9.8	9.0	-0.1
O=S(=O)(Nc1cc(Sc2cccc3cccnc23)c(O)c2ccccc12)c1ccccc1	70.0*	nt	nt	nt	nt	nt
CCOC(=O)c1cnc2c(C(F)(F)F)cccc2c1NCCCN1CCOCC1	nt	7.5	-34.6	-11.2	8.9	-0.7
O=C(CCl)N1CCN(S(=O)(=O)c2ccc3c(c2)CCC3)CC1	nt	91.1*	-23.1	-16.4	25.2	0.5
O=C(Cc1c(F)cccc1Cl)NNC(=O)c1ccncc1	nt	-11.8	7.5	-3.2	10.7	-0.5
CC[C@H](C)C1OC(=O)[C@@H](C)[C@@H](CC)NC(=O)[C@H](C)N(C)C(=O)C(C)(C)C(=O)C(C)NC(=O)[C@H](Cc2ccc(OC)cc2)N(C)C(=O)[C@H](C(C)C)N(C)C(=O)CNC(=O)[C@H](CC(C)C)N(C)C(=O)CNC1=O (some centres undefined)	nt	54.7*	95.6*	-93.6*	33.6	-5.1
O=C(CNC(=O)c1ccccc1Br)N/N=C/c1cc(Br)ccc1O	28.1	43.2	-0.3	8.3	16.7	2.9
Cc1ccccc1NC(=S)NC1(C)CCS(=O)(=O)C1 (centres undefined)	18.7	-8.6	18.9	-0.1	4.0	-0.3
OC(c1cc(F)cc(Cl)c1)c1ncc(-c2cccc(C(F)(F)F)c2)[nH]1 (centres undefined)	nt	-0.3	9.7	-11.2	3.5	-1.3
Cc1ccc(-c2cc3nc4c(c(=O)n3[nH]2)CCCC4)cc1	nt	60.4*	-12.3	2.3	-196.6	-1.1
CN(C)CC(CCC(CN(C)C)C(=O)c1ccccc1)C(=O)c1ccccc1 (centres undefined)	51.9*	16.3	90.4*	-61.4*	93.7*	4.5
O=C1CSC(c2ccccc2)N1CC(O)c1ccc([N+](=O)[O-])cc1 (centres undefined)	-8.3	-4.8	-11.9	1.0	5.4	-2.8
COc1ccc(/C=C2/SC(=S)N(n3c(C)ccc3C)C2=O)cc1	26.9	61.5*	-10.7	-7.8	1.1	-2.5
CN(c1ccc(F)cc1)S(=O)(=O)c1ccc(Cl)c(C(=O)NCc2ccco2)c1	nt	-11.8	-0.8	3.4	3.6	0.3
C=CCn1c(O)c(C2=c3ccccc3=NC2=O)c2ccccc21	nt	12.5	28.8	-9.9	45.2*	0.5
Oc1ccccc1C1NN=C(c2ccccc2)S1 (centres undefined)	nt	70.3*	9.2	-16.1	-146.2	-1.0
Cc1cc(C2(c3ccc(O)c(C)c3)OC(=O)c3ccccc32)ccc1O	18.4	-7.3	13.4	4.4	36.4	0.1
SMILES	PPC-1+TRAIL kill	C8 TRAIL sens	CF NFkB block	KKLEB cytotox	HIF-2a inh	iPSC survival up
O=C(c1cc(C2CCCCN2C(=O)CCCc2ccccc2)on1)N1CCOCC1 (centres undefined)	nt	4.2	-0.6	-6.8	-0.3	-0.8
CCOc1cnn(-c2ccccc2)c(=O)c1Cl	nt	-0.1	-6.7	12.9	-5.6	57.8*
O=C(Nc1ccc(-c2nnc3n2CCCCC3)cc1)c1cc2ccccc2o1	17.1	-7.2	-0.5	-0.2	-6.1	-1.0
N#CC(c1ccc(Cl)cc1)c1ccc2c(C(F)(F)F)cc(C(F)(F)F)nc2n1 (centres undefined)	-0.9	19.6	67.2*	-74.5*	-32.4	-4.8
COc1ccc(/C=C/C(=O)c2cc(Br)ccc2OC(=O)c2ccco2)cc1OC	13.6	-0.7	1.8	1.1	4.7	2.0
COc1ccc(S(=O)(=O)N2CCCOC2CNC(=O)C(=O)NCCc2ccco2)cc1C (centres undefined)	nt	16.9	5.1	-10.9	12.9	-0.2
O=C(O)c1cccc2c1C(=O)c1ccc(-c3ccc(OC(F)(F)F)cc3)cc1S2(=O)=O	nt	-1.4	12.2	2.8	0.2	1.2
CCOc1ccc(S(=O)(=O)Nc2cc(SCC(=O)O)c(O)c3ccccc23)cc1	nt	34.6	91.1*	-40.3	0.2	-0.6
Cc1ccc(S(=O)(=O)NC(C)C(=O)N2CCOCCOCCOCCOCC2)cc1 (centres undefined)	nt	-12.7	1.9	-0.4	17.0	-0.8
O=C(c1ccco1)N1CCN(C(=O)C2CC(=O)N(c3ccc(Cl)cc3)C2)CC1 (centres undefined)	nt	-8.2	2.3	-1.4	12.1	-0.1
NC(=O)c1nc(-c2ccco2)nc2c1[nH]c(=O)n2-c1ccc(Cl)c(Cl)c1	21.1	14.0	-12.4	3.2	16.6	0.2
Cc1cccnc1C1=NOC(Cc2ccccc2)C(=O)N1C (centres undefined)	nt	-4.5	-24.5	-5.2	6.5	-0.7
O=C(Nc1nc(-c2nc3ccccc3s2)cs1)c1ccc(S(=O)(=O)N2CCOCC2)cc1	-10.3	40.3	54.8*	-49.1	-284.6	1.3
Brc1ccc(-c2ccc(/C=N/Nc3nc4ccccc4[nH]3)o2)cc1	12.2	52.4*	-9.8	-26.3	-290.0	-4.8
C=CC(=O)Nc1cccc(Oc2ccnc(Nc3ccc(N4CCN(C)CC4)cc3)n2)c1	nt	14.1	63.3*	-23.5	58.5*	-4.9
COc1cc2nc(SCc3ccc(C(F)(F)F)cc3)n(Cc3cccs3)c(=N)c2cc1OC	0.0	-4.6	0.4	1.0	11.8	4.0
COc1cccc(/C=C2\Oc3ccc(O)cc3C2=O)c1O	nt	65.5*	-5.6	3.4	-159.1	-0.7
COc1ccc(S(=O)(=O)NC(C)C(=O)NCc2ccccn2)cc1Cl (centres undefined)	nt	4.4	7.4	6.9	14.4	-0.5
O=C(Nc1ccc2oc(-c3cccnc3)nc2c1)c1ccc([N+](=O)[O-])o1	20.9	40.7	89.0*	-57.6*	23.8	-0.9
NS(=O)(=O)c1ccc(N=Nc2ccc(O)c3ncccc23)cc1	nt	45.1	-11.1	6.2	-0.8	-0.5
CSc1nc(N)n2nc(-c3ccc(Cl)cc3)cc2n1	19.3	44.9*	-48.4	-5.1	-273.5	-0.8
Cc1ccc(C(c2cc(Cl)c3cccnc3c2O)N2CCN(C)CC2)cc1 (centres undefined)	nt	9.8	39.3	-27.8	43.2*	-0.5
